Consider 87 compounds from PubChem BioAssay AID463173 (ICCB-Longwood Screening Facility, Harvard Medical School, 2010).

Screen size: about 52,000 compounds; about 4,300 (8.3%) were called active. This is one part of a sample in which actives are shown more often than they occur. Cut-off read from the data, not from the text of the source: active = survival mostly below about 52% (no sharp cut-off); inactive = mostly above about 56%.

This assay deals with DeltatarO mutant. In words: S. aureus survival, RN4220 and DeltatarO strains – OD600, teichoic acid synthesis inhibitors, primary screen (AID 463173). The note with it: S. aureus RN4220 wild type/DeltatarO growth, OD600, 18 h, active compounds read low, screened at 18.75 µg/mL (by protocol).
Take `Cc1ccc(NS(=O)(=O)c2ccc3nc(-c4ccccc4)[nH]c3c2)c(Cl)c1`: the survival is 76% (inactive).

Consider `CCOC(=O)c1c(C)[nH]c(CCC(=O)NCc2ccc(N(C)C)cc2)c1C`, for which the survival was 83% (inactive). Turning to `CCCc1c(O)nc(SCC(=O)N2CCCCC2)[nH]c1=O`, the survival is 69% (inactive). Take `CCOc1ccc(CCNC(=O)Cn2nc(C)c3c(C)n(-c4ccccc4)nc3c2=O)cc1OCC`: the survival was 25% (active). To `Cc1ccn2c(Nc3ccc(F)cc3)c(-c3ccccn3)nc2c1` belongs 105% (inactive); to `COc1ccc(NC(=O)c2ccc(NC(=O)CCS(=O)(=O)c3cccs3)cc2)cc1OC`, 50% (inactive). The result for `Cc1ccc2c(CN3CCN(C(=O)c4ccc(F)cc4)CC3)cc(=O)oc2c1` reads 33% (active). In the case of `O=C(NCCc1ccccc1)c1ccc2c(c1)nc1n2CCOC1`, the survival is 109% (inactive). Regarding `CCc1nnc(SC(CC)C(=O)Nc2ccc(OC)c(Cl)c2)c2cc3occc3n12` (configuration not stated), the survival was 72% (inactive). The result for `Cc1ccc(-c2nc(S(=O)(=O)c3ccc(C)cc3)c(SCC(=O)Nc3ccc(F)cc3)o2)cc1` reads 58% (inactive); that for `C=CCc1ccccc1OCc1nc2ccccc2n1CC`, 49% (inactive). Consider `Cc1cccc(C)c1OCc1nc2c3cnn(-c4cccc(F)c4)c3ncn2n1`, for which the survival is 78% (inactive). To `Cc1nc(-n2nc(C)c(CCC(C)C)c2C)sc1C(=O)Nc1cccc(Cl)c1` belongs 122% (inactive); to `C=CCN1C(=O)C2C(C(=O)NC3CCCCC3C)C3(C)C=CC2(O3)C1C(=O)NC(C)(C)C` (configuration not stated), 65% (inactive); to `COc1ccc(OC)c(-c2noc(N3CCN(c4cc(C)ccc4C)CC3)n2)c1`, 87% (inactive). The result for `Cc1cc(OC(=O)c2cccs2)cc(OC(=O)c2cccs2)c1` reads 99% (inactive); that for `Cc1ccc(NC(=O)c2sc3ncn(Cc4cccc(F)c4)c(=O)c3c2C)c(Br)c1`, 87% (inactive); that for `CSc1nc2sc3c(c2c(=O)n1-c1ccccc1)CCC(C(C)(C)C)C3` (configuration not stated), 18% (active). The result for `Cc1cccc(CSc2ncc(Cl)c(C(=O)Nc3nc4ccc(F)cc4s3)n2)c1` reads 33% (active); that for `COc1ccc(-c2nc3cc(NC(=O)COc4ccccc4C)ccc3o2)cc1`, 60% (inactive); that for `CCCCN(C)C(=O)Cn1ncc2c([nH]c3ccc(C)cc32)c1=O`, 70% (inactive).

On to `CCOC(=O)N1CCC(NC(=O)c2ccc3c(c2)N(Cc2cc(C)ccc2C)C(=O)c2ccccc2S3=O)CC1` (configuration not stated), for which the survival was 42% (active).

For `Clc1ccc(-c2noc(-c3cccnc3NCc3ccco3)n2)cc1`, the survival is 61% (inactive). For `Oc1c(C(c2ccccc2F)N2CCN(c3ccccc3F)CC2)sc2nc(-c3ccco3)nn12` (configuration not stated), the survival is 87% (inactive). The result for `Cc1cccc(NC(=O)CSc2ccc(-c3ccccn3)nn2)c1` reads 103% (inactive); that for `Cc1c(C(=O)NCc2ccccc2Br)oc2ccc3c(c12)C(=O)CC(C)(C)O3`, 83% (inactive).

As for `CCCCOc1ccc(C(=O)Nc2ccc3c(c2)CCCN3C(=O)c2cccs2)cc1`, the survival is 83% (inactive). To `COc1ccc(CC(C(=O)O)c2ccccc2)cc1` (configuration not stated) belongs 65% (inactive); to `CCCCn1c(=O)c2oc3ccccc3c2n(CC(=O)Nc2cc(C)ccc2C)c1=O`, 44% (active); to `Cc1nn(S(=O)(=O)c2ccc(F)cc2)c(C)c1S(=O)(=O)N1CCC(C)CC1`, -1% (active). With `COc1ccc(CNC(=O)CCc2c(C)c3cc4c(C)coc4cc3oc2=O)cc1`, the survival was 75% (inactive). With `CC(=O)c1ccc(S(=O)(=O)Nc2cccc(-c3ccc(N4CCCCC4)nn3)c2)cc1`, the survival is 80% (inactive). In the case of `Cn1c(=O)n(C)c2cc(NS(=O)(=O)c3ccc(Cl)cc3)c(NCc3ccccc3)cc21`, the survival was 117% (inactive).

With `CCOC(=O)c1[nH]c2ccccc2c1NC(=O)c1ccccc1OC`, the survival was 51% (active). In the case of `COc1ccccc1C(=O)NCc1ccc2c(c1)CCN2C(=O)c1cccc(C)c1`, the survival is 77% (inactive). The result for `Cc1nc2ccn(Cc3cccs3)c(=O)c2cc1C(=O)NCc1ccccc1` reads 78% (inactive); that for `CCN(C(=O)c1nn(-c2ccc(OC)c(Cl)c2)c(=O)c2c1c1ccccc1n2C)c1cccc(C(F)(F)F)c1`, 75% (inactive); that for `COc1ccc(C)cc1NC(=O)c1cc2c(=O)n3cccc(C)c3nc2s1`, 86% (inactive). The result for `CCn1cc(C(=O)NCCc2ccc(Cl)cc2)c(=O)c2cc(S(=O)(=O)N3CCC(C)CC3)ccc21` reads 105% (inactive); that for `C=CCC1N(c2ccccc2)C(=O)C2C(C(=O)O)C3C=CC21O3` (configuration not stated), 103% (inactive).

Turning to `CN(C)c1ccc(C(CNS(=O)(=O)c2ccc(F)cc2)N2CCc3ccccc32)cc1` (configuration not stated), the survival is 32% (active). As for `COc1cc(C(CC(=O)NCCC(C)C)N2Cc3ccccc3C2=O)cc(OC)c1OC` (configuration not stated), the survival is 94% (inactive).

With `Fc1ccc(-c2ccc(CNCCSc3nnnn3-c3ccccc3)o2)cc1Cl`, the survival was 39% (active). On to `S=C(NCCCN1CCOCC1)N1CCN(c2ccccc2)CC1`, for which the survival is 84% (inactive). For `CN(C)CCCC1(O)c2ccccc2CCc2ccccc21`, the survival is 85% (inactive). To `N=c1n(CCN2CCCCC2)c2ccccc2n1CC(O)c1ccc2c(c1)OCO2` (configuration not stated) belongs 83% (inactive); to `CN(C(=O)c1cc2sccc2n1Cc1ccc(F)cc1)C1CCCCC1`, 88% (inactive); to `COc1ccc(-c2cc(C(F)(F)F)nc(SCC(=O)N(C)Cc3ccccc3)n2)cc1OC`, 33% (active). With `CCC(=O)Nc1sc2c(c1C(=O)Nc1ccc(OC)cc1)CCC(C(C)(C)C)C2` (configuration not stated), the survival was 13% (active).

With `CC(C)(C)c1ccc(C(=O)NC2CCSC2=O)cc1` (configuration not stated), the survival was 92% (inactive). Consider `CCOc1ccc(CCNC(=O)c2cc3c(=O)oc4ccc(C)cc4c3s2)cc1OCC`, for which the survival was 67% (inactive).

On to `CCOc1ccc(S(=O)(=O)N2CCN(Cc3nc4ccc(C)cc4o3)CC2)cc1`, for which the survival was 73% (inactive). To `CSc1ccc(CCNC(=O)c2ccc3c(c2)nc2n3CCC(C)C2)cc1` (configuration not stated) belongs 83% (inactive); to `O=c1c2ccccc2nc2sc(Nc3cccc(C(F)(F)F)c3)nn12`, 86% (inactive). As for `O=C(Cn1c(=O)ccc2cc(S(=O)(=O)N3CCCC3)ccc21)NCc1ccc(Cl)cc1`, the survival is 102% (inactive). For `O=C(CCSCc1ccc(Cl)cc1)N1CCN(c2ccccc2F)CC1`, the survival was 77% (inactive).

In the case of `O=C(NCCCc1nc2ccccc2n1Cc1cccc(Cl)c1)c1ccco1`, the survival is 46% (active). As for `Cc1ccc2c(CC(=O)N3CCN(c4cccc(Cl)c4)CC3)coc2c1`, the survival is 75% (inactive). The result for `Cc1ccc(-c2nnc(Nc3cccc(Cl)c3)c3ccccc23)cc1S(=O)(=O)N1CCN(C)CC1` reads 87% (inactive); that for `Cn1c(=O)oc2cc(S(=O)(=O)N3CCC(C(=O)NCc4ccccc4Cl)CC3)ccc21`, 125% (inactive); that for `CC(C)(C)OC(=O)N1CCC(c2c(C(=O)N3CCOCC3)cnn2-c2ccccc2Cl)CC1`, 78% (inactive).

Consider `COc1cc(OC)c(Nc2ncnc3onc(-c4cccc(Cl)c4)c23)cc1Cl`, for which the survival was 73% (inactive). For the compound `Cc1ccc2onc(CNC(=O)Nc3ccccc3C#N)c2c1`, the survival was 76% (inactive). Take `CCOc1ccc(CCNC(c2cccc(Cl)c2)c2nnc(-c3ccccc3)o2)cc1OCC` (configuration not stated): the survival is 95% (inactive). The result for `Cc1c(Cl)cccc1NC(=O)Nc1nnc(N2CCCCCC2)s1` reads 84% (inactive); that for `CCc1ccc(NC(=O)Cn2c(=O)n(Cc3ccco3)c(=O)c3cccnc32)cc1`, 82% (inactive). To `Cc1ccccc1OCCn1cc(C(=O)C2CCCCC2)c2ccccc21` belongs 144% (inactive). To `COc1cccc(C(=O)c2sc3nc(-c4ccccc4)cc(C(F)(F)F)c3c2N)c1` belongs 37% (active). With `CCOC(=O)c1c(NC(=O)c2cc(=O)c3ccc(C)cc3o2)sc(C)c1C`, the survival was 100% (inactive). Take `Cc1ccc(NC(=O)Nc2nnc(N(C)C3CCCCC3)s2)c(Cl)c1`: the survival is 104% (inactive). In the case of `COc1cccc(CNC(=O)c2cc3c(s2)-c2c(C)cccc2OC3)c1`, the survival is 68% (inactive). The result for `CCOc1ccc(/C=C/c2nc(C#N)c(N3CCN(CC)CC3)o2)cc1` reads 70% (inactive); that for `CCOc1ccc(-c2cc(C(=O)Nc3ccc(NC(C)=O)cc3)no2)cc1`, 61% (inactive). For `Cc1ccc(CN(C(=O)c2ccc(OCC(C)C)cc2)c2ccccn2)o1`, the survival was 104% (inactive). The result for `CC(C)CCN(Cc1ccco1)C(=O)c1cc2c(s1)-c1ccccc1OC2` reads -4% (active).

For `Cc1cccc(N2CCN(C(=O)c3cnn(-c4cccc(Cl)c4C)c3C3CCNCC3)CC2)c1C`, the survival was 80% (inactive). The result for `COCCCNc1nc2cc(OC)c(OC)cc2c2nc(-c3ccccc3)nn12` reads 47% (active); that for `CCc1ccccc1N=C1SCC(=O)N1C`, 88% (inactive); that for `CCN1c2ccccc2-c2nc(SCC(=O)NCc3ccccc3)ncc2S1(=O)=O`, 93% (inactive). The result for `O=C(Nc1nnc(S(=O)(=O)N2CCCC2)s1)c1ccccc1Cl` reads 117% (inactive); that for `CCOC(=O)c1cccc(NC(=O)NCc2ccc3c(c2)CCN3C(=O)c2ccccc2)c1`, 116% (inactive); that for `CCOC(=O)c1cccc(NC(=O)CCC(=O)N2CC(C)Oc3ccc(C)cc32)c1` (configuration not stated), 51% (inactive). Turning to `CSCCC(NS(=O)(=O)c1ccc2c(c1)oc(=O)n2C)C(=O)N1CCN(c2cccc(Cl)c2)CC1` (configuration not stated), the survival was 72% (inactive). In the case of `COc1ccc(NC(=O)Cn2c(=O)n(-c3ccc(C)c(C)c3)c(=O)c3c4c(sc32)CCCCC4)cc1Cl`, the survival was 76% (inactive). For the compound `CCOc1cc2sc(N3CCC(C(=O)Nc4ccc(C(C)C)cc4)CC3)nc2cc1Br`, the survival was 75% (inactive). The result for `COc1cc(CNCCSc2nnnn2C)ccc1OCc1ccc(Cl)cc1Cl` reads 30% (active); that for `COC(=O)c1oc2ccc(Cl)cc2c1C`, 65% (inactive).
